One assay has as its system CRL-7250. Briefly: Cytotoxic Profiling of Annotated Libraries Using Quantitative High-Throughput Screening (AID 1296008). Also: potency is read from the fitted curve at half-maximal effect. As to max response: % is scaled to controls: 0 for no effect and ±100 for the full control effect. The conditions noted are these: Five cell lines viability, CellTiter-Glo ATP luminescence, 48-72 h; max response: stronger effect = lower value. An outline of the steps:
(§1)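 Compounds were pin-transferred onto cells and incubated 48 or 72 hr at 37 degree Celsius, 95% humidity. CellTiter-Glo was added, plates sat 10 min at room temperature, then ATP-coupled luminescence was imaged as the viability read-out.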

The subject of another assay is HEK293. The description is as above. The conditions noted are these: Five cell lines viability, CellTiter-Glo ATP luminescence, 48-72 h; max response: stronger effect = lower value. An outline of the steps: as §1
For the next assay, the system named is HaCat. The assay is described as above. To be noted: Five cell lines viability, CellTiter-Glo ATP luminescence, 48-72 h; max response: stronger effect = lower value. Put shortly:
as §1

In the next assay the test system is KB-3-1. Described as above. The conditions noted are these: Five cell lines viability, CellTiter-Glo ATP luminescence, 48-72 h; max response: stronger effect = lower value. Put shortly: as §1
Background: In ATP-based viability assays light output follows the ATP content of the culture.

Assay [1] concerns NIH3T3. The assay is described as above. To be noted: Five cell lines viability, CellTiter-Glo ATP luminescence, 48-72 h; max response: stronger effect = lower value. Put shortly: as §1
For the next assay, the system named is MCC-13. Nature of the assay: qHTS assay to identify novel small-molecules to repurpose for Merkel cell carcinoma treatment (AID 1296009). Also: potency is read from the fitted curve at half-maximal effect. To be noted: MCC and control cell lines, CellTiter-Glo viability, 72 h; series mostly up to 46 µM. An outline of the steps:
(§2)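 Viability readout: ATP luminescence (CellTiter-Glo) after 72 hr drug exposure at 37 degree celsius. Dose-response format was 8 points for NPC and 11 points for MIPE; data normalized to in-plate controls.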
A general note: qHTS replaces the single test concentration by a dilution series.

For the next assay, the system named is MCC-26. The assay is described as above. The conditions noted are these: MCC and control cell lines, CellTiter-Glo viability, 72 h; series mostly up to 46 µM. An outline of the steps: as §2
The subject of the next assay is MKL-1. Described as above. To be noted: MCC and control cell lines, CellTiter-Glo viability, 72 h; series mostly up to 46 µM. An outline of the steps: as §2
The next assay has as its system MKL-2. Described as above. To be noted: MCC and control cell lines, CellTiter-Glo viability, 72 h; series mostly up to 46 µM. Put shortly:
as §2

In another assay the test system is UISO. Described as above. To be noted: MCC and control cell lines, CellTiter-Glo viability, 72 h; series mostly up to 46 µM. Put shortly: as §2
The next assay deals with WaGa. The assay is described as above. To be noted: MCC and control cell lines, CellTiter-Glo viability, 72 h; series mostly up to 46 µM. Put shortly: as §2
In assay [2] the test system is NIH3T3. Described as above. To be noted: MCC and control cell lines, CellTiter-Glo viability, 72 h; at 44.8 µM (top of the series) unless noted. Put shortly: as §2
In the next assay the test system is TAB165. Nature of the assay: qHTS profiling for inhibitors of Plasmodium falciparum proliferation (AID 504749).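 Also: 0% = DMSO vehicle and full inhibition = artemisinin control.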 To be noted: P. falciparum in erythrocytes, SYBR Green DNA, 72 h; series mostly up to 28.7 µM. Put shortly: (§3)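 Quantitative HTS: compounds pinned into medium, infected erythrocytes added (0.3% parasitemia, 2.5% hematocrit), 72 h culture at 37 C under 5% CO2. Saponin/Triton lysis with SYBR Green I, overnight RT, then fluorescence read.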

In the next assay the test system is W2. Described as above. The conditions noted are these: P. falciparum in erythrocytes, SYBR Green DNA, 72 h; series mostly up to 28.7 µM. An outline of the steps:
as §3

The structures appear in SMILES notation. Inconclusive results are not listed. A number with no mark means an inactive call. Calls of active or inactive are those of the source. Calls follow the shape of the dose curve; as a rule, active = well fitted inhibition curve with a large enough effect; inconclusive = small, poorly fitted or top-dose-only effect; inactive = flat fitted curve, though single readings scatter.
Also: nearly all actives have a fitted effect of over 60% in size.

Take `COC1=C(OC)C(=O)C(CC=C(C)CCC=C(C)CCC=C(C)CCC=C(C)CCC=C(C)CCC=C(C)CCC=C(C)CCC=C(C)CCC=C(C)CCC=C(C)C)=C(C)C1=O`: in the assay on CRL-7250, the outcome was inactive. For the same molecule, the max response in the assay on HEK293 was -5.18%; with HaCat, -8.05%; in the assay with KB-3-1, -1.17%; with NIH3T3 [1], 4.96%. Also, the Potency entry in the assay with MCC-13, in the assay with MCC-26, in the assay with MKL-1, in the assay with MKL-2, with UISO and in the assay on WaGa was “inactive” throughout.

Turning to `CC(=O)OCC(=O)[C@@]12N=C(C)O[C@H]1C[C@H]1[C@@H]3CCC4=CC(=O)C=C[C@]4(C)[C@@H]3[C@@H](O)C[C@@]12C`, the max response in the assay on CRL-7250 is 0.387%; in the assay on HEK293 it was -6.3%; in the assay with HaCat, -2.39%; in the assay with KB-3-1, 7.6%; with NIH3T3 [1], -3.36%. The Potency entry in the assay with MCC-13, in the assay with MCC-26, with MKL-1, in the assay with MKL-2, in the assay with UISO and in the assay on WaGa was “inactive” throughout.

`CC(C)(O)[C@H]1CC[C@@](C)([C@H]2[C@@H](O)C[C@@]3(C)[C@@H]4C[C@H](O[C@@H]5O[C@H](CO)[C@@H](O)[C@H](O)[C@@H]5O)[C@H]5C(C)(C)[C@@H](O[C@@H]6OC[C@@H](O)[C@H](O)[C@@H]6O)CC[C@@]56C[C@@]46CC[C@]23C)O1`: the outcome in the assay with CRL-7250, in the assay on NIH3T3 [1] and with NIH3T3 [2] was inactive. The max response with HEK293 is 2.98%; with HaCat, -6.06%; in the assay on KB-3-1, 2.16%. Moreover, the Potency entry with MCC-13, in the assay on MCC-26, with MKL-1, in the assay with MKL-2, with UISO and in the assay on WaGa was “inactive” in each case.

`CC(C)C[C@H](NC(=O)CNC(=O)c1cc(Cl)ccc1Cl)B1OC(=O)CC(CC(=O)O)(C(=O)O)O1` (some centres not stated): the Potency in the assay with CRL-7250 was 1.32 µM (active); in the assay on HEK293, 0.469 µM (active); in the assay on HaCat, 4.18 µM (active); in the assay on KB-3-1, 1.05 µM (active); in the assay with NIH3T3 [1], 0.833 µM (active); in the assay with MCC-13, 1.18 µM (active). In addition, the Potency with MCC-26 is 0.59 µM (active); in the assay on MKL-1, 0.743 µM (active); with MKL-2 it was 0.187 µM (active); in the assay with WaGa it was 0.209 µM (active).

Regarding `COc1cc([C@@H]2c3cc4c(cc3[C@H](O)[C@H]3COC(=O)[C@@H]23)OCO4)cc(OC)c1OC`, the Potency in the assay with CRL-7250 is 0.296 µM (active); in the assay on HEK293 it was 0.132 µM (active); in the assay with KB-3-1, 0.235 µM (active); with NIH3T3 [1], 0.187 µM (active); in the assay with MCC-13, 0.662 µM (active). In addition, the max response in the assay with HaCat is 4.88%.

For `COc1ccnc2[nH]cc(C(=O)C(=O)N3CCN(C(=O)c4ccccc4)C[C@@H]3C)c12`, the max response in the assay with CRL-7250 was -9.05%; with HEK293, -2.26%; with HaCat it was -2.32%; in the assay with KB-3-1, 3.92%; with NIH3T3 [1] it was -11.5%. The Potency result in the assay on MCC-13, in the assay on MCC-26, in the assay with MKL-1, in the assay on MKL-2, with UISO and with WaGa was “inactive” each time.

For `O=c1ccn([C@@H]2O[C@H](CO)[C@H](O)[C@@H]2F)c(=O)[nH]1`, the max response was -4.58% with CRL-7250; -5.58% with HEK293; 4.18% in the assay on HaCat; 5.55% in the assay with KB-3-1; 2.94% in the assay on NIH3T3 [1]. Moreover, the Potency result with MCC-13, in the assay with MCC-26, with MKL-1, in the assay with MKL-2, with UISO and with WaGa was “inactive” each time.

For `CC(=O)N[C@H]1[C@@H]([C@H](O)[C@H](O)CO)OC(C(=O)O)=C[C@@H]1N=C(N)N`, the max response with CRL-7250 was -3%; in the assay with HEK293 it was 2.95%; with HaCat, -9.9%; in the assay with NIH3T3 [1], 3.71%. Besides, the molecule was called inactive with KB-3-1. Also, the Potency result in the assay with MCC-13, in the assay on MCC-26, with MKL-1, with MKL-2, in the assay with UISO and with WaGa was “inactive” in each case.

As for `OCC(O)C(O)C(O)CO` (configuration not stated), the Potency result in the assay on TAB165, in the assay on W2, in the assay with MCC-13, in the assay on MCC-26, with MKL-1 and in the assay on MKL-2 was “inactive” in each case. Moreover, the Potency entry in the assay with UISO and with WaGa was “inactive” in each case. The max response with CRL-7250 was -10.5%; in the assay on HEK293, -3.06%; with HaCat, -1.15%; in the assay on KB-3-1, -4.24%; in the assay on NIH3T3 [1], 2.68%.

`O=C(C=Cc1ccc(CN(CCO)CCc2c[nH]c3ccccc23)cc1)NO`: the Potency with CRL-7250 was 0.833 µM (active); in the assay with HEK293, 0.372 µM (active); in the assay on HaCat it was 0.526 µM (active); in the assay with KB-3-1 it was 0.264 µM (active); with NIH3T3 [1], 1.05 µM (active); in the assay on MCC-13, 1.66 µM (active). Moreover, the Potency in the assay on MCC-26 was 1.18 µM (active); in the assay with MKL-1, 0.418 µM (active); in the assay with MKL-2 it was 0.105 µM (active); with UISO, 1.18 µM (active); in the assay on WaGa, 0.105 µM (active).

(Values after PubChem BioAssay (NCATS).)
